Results: PubChem BioAssay AID687001 (Broad Institute, 2013)
Entries with a potency or affinity are not part of this list. The source made the active and inactive calls.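 The calls were made as follows: active = signal-lowering compounds whose fitted half-maximal concentration is at or below twice the top tested dose in every run; inconclusive = runs disagree, flat 30 to 70% inhibition, or poor curve fit; inactive = the rest.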

biological target: Protein S100-A4 (Homo sapiens) (UniProt P26447); experiment: human S100A4 peptide interaction inhibition curves – biochemical, fluorescence polarization, cherry-picked hits, dose response (AID 687001); conditions: FP, S100A4/TAMRA-myosin IIA peptide binding; series mostly up to 11 µM
Sequence (P26447 whole entry, looked up): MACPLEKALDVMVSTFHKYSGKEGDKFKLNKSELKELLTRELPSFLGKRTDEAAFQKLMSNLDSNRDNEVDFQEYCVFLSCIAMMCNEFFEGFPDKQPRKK

outcome, inactive:
Cc1ccc(C2CC(=O)NC(SCCC(C)C)=C2C#N)cc1 (stereo not drawn)
O=C1O[C@@H](c2ccccc2)C[C@@H](O)C(=O)CCCCc2ccccc21
CS(=O)(=O)N(CCc1ccccc1)CC(=O)N1CCCCCC1
CC(C)CC#Cc1ccc([C@H]2[C@H]3CN(C(=O)Cc4cccnc4)CC(=O)N3[C@H]2CO)cc1
COc1cccc(-c2ccc([C@H]3[C@H](CO)N4CCCCN(CC5CC5)C[C@@H]34)cc2)c1
CN(C)S(=O)(=O)c1ccc(Cl)c(C(=O)NNC(=O)Cn2ccc(C(F)(F)F)n2)c1
C[C@H]1CN([C@@H](C)CO)S(=O)(=O)c2ccc(C3=CCCCC3)cc2O[C@H]1CN(C)Cc1ccccc1
C[C@@H]1CCCCO[C@@H](CN(C)S(=O)(=O)c2cn(C)cn2)[C@H](C)CN([C@@H](C)CO)C(=O)c2cc(NC(=O)C3CCCCC3)ccc2O1
COc1ccc(-c2ccc3c(c2)O[C@H](CN(C)Cc2cccnc2)[C@@H](C)CN([C@H](C)CO)S3(=O)=O)cc1
C[C@@H]1CN([C@H](C)CO)C(=O)c2cc(NC(=O)C3CC3)ccc2O[C@@H]1CN(C)C(=O)Nc1ccc2c(c1)OCO2
CC(C)NC(=O)N(C)C[C@@H]1Oc2ccc(NS(=O)(=O)c3ccccc3)cc2C(=O)N([C@H](C)CO)C[C@@H]1C
CN1CCc2c(sc(NC(=O)C3COc4ccccc4O3)c2C(N)=O)C1 (stereo not drawn)
C[C@@H]1CN([C@@H](C)CO)C(=O)c2cc(/C=C/c3ccccc3)cnc2O[C@H]1CN(C)S(=O)(=O)c1cccs1
